# The supplement of paper PMC6555819
# How the values were obtained:
# Experiment in all cases: PBM binding z-score (relative to random genomic background probes); higher = stronger binding; sequences stand for … in GC…GCGATTGACAGCGTAGAATGAAGG
# [1] = tested on: RARb homodimer (NR concentration 270 nM)
# Summary of the method: (§1)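 Ligand-free nuclear receptor dimers were bound for 1 h to custom Agilent 4×180K protein-binding microarrays. Detection used antibodies against each partner (one per run). Binding z-scores rest on regression-normalized fluorescence, with random background probes as the reference.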
# [2] = tested on: RARg:RXRa (NR concentration 270 nM, RXRa partner concentration 90 nM)
# Summary of the method: as §1
# [3] = tested on: RARg homodimer (NR concentration 270 nM)
# Summary of the method: as §1
# [4] = tested on: RXRa DBDmut IVT, anti-RXR (DBD mutation: RXRa K156A/R161A, NR concentration 90 nM)
# Summary of the method: as §1
# [5] = tested on: RXRa homodimer (NR concentration 180 nM)
# Summary of the method: as §1
# [6] = tested on: THRa:RXRa (NR concentration 90 nM, RXRa partner concentration 90 nM)
# Summary of the method: as §1
# [7] = tested on: THRa homodimer (NR concentration 90 nM)
# Summary of the method: as §1
# [8] = tested on: VDR homodimer (NR concentration 270 nM)
# Summary of the method: as §1
Sequence,PBM binding z-score [1],PBM binding z-score [2],PBM binding z-score [3],PBM binding z-score [4],PBM binding z-score [5],PBM binding z-score [6],PBM binding z-score [7],PBM binding z-score [8]
CGTCCAAGGTCATAGGAGGTCAGTTAAGACAGAT,5.16,6.57,7.05,4.09,6.19,5.3,3,4.11
CCTAGTTGGTCAAGGTCACACAAGCTATAGGTAC,4.53,4.81,4.89,2.26,4.88,4.19,3.83,3.72
CGACCTAGGTCATCCAGGACAGTGAATACATTGA,3.41,4.75,4.97,2.6,3.37,4,2.18,2.5
TCTAGTTTGTCAAAGGTCACACACTCGAAATGCG,4.86,6.06,5.71,2.14,6.98,4.07,1.98,2.58
CGTCAAAGTTCAAGGTATCGTAACAGAAAGCAGC,3.49,4.96,5.95,4.18,3.95,1.94,-0.0941,3.17
GCTGCTAGGTCAGGTTGGTCACCTAACGGGTACG,2.81,2.67,3.43,0.0556,1.44,2.17,1.04,0.477
TCGAGTAGGTTAGTGGCATTCAGAATGGCGTCGA,-0.183,-0.478,-0.516,0.0324,-0.235,-0.441,-0.559,-0.54
CCACGGAGGACAGAAGGTCAGAGCTGTCCGCTTT,3.73,3.62,3.48,0.42,2.22,2.44,0.0793,0.236
CCAGACAGGTGTAAGGTAACTCAGTCTGGTACGC,-0.201,-0.0982,-0.292,0.0922,-0.0847,1.59,1.21,0.39
CGAACTAGGTCATCCAGGACATTGAATACATTGA,3.11,3.95,4.63,2.66,2.95,3.87,2.27,3.47
GCTAGTTGGTCAGCAAAAGGTCACACACCGGTCG,5.34,5.94,5.62,-0.0302,6.14,3.41,1.55,1.55
CGTCCATGGTCAAGGTCAGTGAAAGAGACTCGAA,3.21,3.15,3.78,0.79,2.4,2.84,1.79,1.02
ACTATTAGTTGAGACGAGGCCAACCGATAGGTTG,0.728,0.273,0.272,0.0149,0.182,2.57,0.433,0.394
GGAACGAGGGCACTCGAGTTGATAGCATGGCGAT,0.585,0.902,1.45,2.21,0.67,2.41,-0.47,1.75
GGAACGAGGGCAAAGTTGATAGAATCTGTCGACG,1.19,2.18,1.77,2.54,2.06,1.39,-0.286,1.42
CGTAGTTGGTCAAGGTCACACACGCTATAGGTAC,4.23,4.34,4.9,2.14,4.06,4.05,3.89,2.45
CCGACTGGGGCAACGTTACCATAACGCACAGCCA,-0.0419,0.137,0.521,-0.207,-0.126,-0.262,-0.261,-0.403

Sequence,PBM binding z-score [1],PBM binding z-score [2],PBM binding z-score [3],PBM binding z-score [4],PBM binding z-score [5],PBM binding z-score [6],PBM binding z-score [7],PBM binding z-score [8]
CTAGACAGGTGAGAAGGTAACTCAGCCTCGATTA,0.253,0.538,0.499,-0.295,0.228,0.0525,-0.0949,-0.377
CCTAGTTGGTCGGGAGGTCACACACCGGATATGA,4.12,4.67,3.83,0.718,5.07,3.56,2.93,3.06
ATACCAAGGTGATCGTGAGGTCGTTGAAACTAAC,2.04,2.53,1.34,0.72,1.98,3.84,3.02,3.25
AGTCAAAGTTCACTAGGTAATGTAAGATTCAGCT,3.71,4.84,5.6,4.39,3.73,1.91,-0.139,3.81
GCTGCTAGGTCAAGTGATGGTCAGCTAAAGCTCG,3.68,4.85,5.33,1.6,2.93,2.85,0.545,-0.211
GGAACGAGGGCACAGTTGATAGCATCTGTCGACG,0.918,1.28,1.61,1.69,0.922,1.08,-0.317,0.774
CCAACTAGGTCACAGAGGTCAAAGTCCGTGCGTA,5.91,7.44,8.06,3.39,7.77,4.66,3.24,6.85
CTAACTAGGTCAAAGGTCAAAGTCGAGCCAACCA,4.93,8.93,7.64,2.72,10.3,4.84,1.59,3.19
CCGTACGGGTCACTGACAGGTTATAGCATTTGGA,3.2,6.14,4.89,1.07,5.53,2.97,-0.108,0.766
CATACAGGGTCAGTTAGGCCAGAGTAGGGACGGC,2.87,3.61,3.84,1.68,2.94,2.77,1.04,1.69
ATATCAAGGTGATCGTGAGGTCGTTGATACTAAC,1.5,2.42,1.24,0.829,1.61,3.46,2.27,2.79
ACTAGCCGGCCAAGGGTCACTCAAGATTAGTCCG,3.6,3.96,3.47,-0.0861,3.65,2.5,0.383,0.509
AGAATGAGGTTACGATCAGGGAAACAGAATACAT,1.15,2.31,1.83,0.839,2.77,2.99,0.967,0.356
ACTATTAGTTCAGACGAGGGCAACCGATAGGTTG,2.05,1.74,1.88,2.26,0.943,4.09,0.384,2.44
CGTGCAAGGTCAAAGGTCAGTGAAGAGATGACGG,5.61,8.84,8.41,4.08,10.3,4.91,2.23,3.9
AATACAGGGTCATCGCAGGCCAGAGTACGCACAG,3.53,5.41,5.21,3.48,6.8,4.75,1.42,3.55
CTACCAAGCTGAACAAGGTCGTTGATTACTATTC,1.13,0.311,0.109,1.3,0.787,1.86,1.46,2.1
